Compounds with a hit are over-represented: about 19% of the library has one in this group of screens.
IL-1B inflam inh: inflammasome signaling inhibition, IL-1 beta readout; THP-1 LPS/ATP IL-1B secretion, AlphaLISA, 16 h; hits give low values; activity change, % at 57.5 µM; hit rate 4.7% among 360,000; in the data active means activity change below about -50%; inconclusive means mostly about -30% to -49%; further: on the % scale 0 is the no-effect control and ±100 the full control effect
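THP-1 cells pretreated 1 hr with compounds (up to 57.5 uM final), then stimulated with LPS (250 ng/mL final) plus ATP (1.25 mM final); secreted IL-1B measured by AlphaLISA after 16 hr, decreased signal indicating inhibition.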
HepG2 viability: counter-screen for TGF-b inhibitors: cytotoxicity in HepG2 cells; HepG2 CAGA-GFP viability, ATP luminescence, 18 h; Potency, µM (top dose mostly 46.1 µM), without a hit: at the highest dose activity change, negative = cytotoxicity, usual class: cytotoxic; hit rate 0.76% among 410,000; further: potency means the concentration at half of the fitted maximal effect
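CellTiter-Glo luminescence gave cytotoxicity after 18 hours at 37 degrees C. The cells were HepG2 CAGA-GFP in 1% FBS DMEM, stimulated with 500 pg/mL TGF-beta after compound addition. %Activity was normalised to no-cell wells (complete cell-killing) and DMSO (no toxicity), and curves were fitted and classified.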
TDP1 inh: inhibitors of human tyrosyl-DNA phosphodiesterase TDP1 | Q9NUW8 | recombinant TDP1, AlphaScreen DNA substrate cleavage | Potency, µM (doses to about 130 µM), for the others: at the top dose activity change, negative = inhibition, usual class: inhibitors | hit rate 0.28% among 350,000 | AID 485290; further: potency means the concentration at half of the fitted maximal effect; on the % scale 0 is the no-effect control and ±100 the full control effect; nearly all actives have a fitted effect of over 40% in size
Target sequence (Q9NUW8 whole entry, looked up): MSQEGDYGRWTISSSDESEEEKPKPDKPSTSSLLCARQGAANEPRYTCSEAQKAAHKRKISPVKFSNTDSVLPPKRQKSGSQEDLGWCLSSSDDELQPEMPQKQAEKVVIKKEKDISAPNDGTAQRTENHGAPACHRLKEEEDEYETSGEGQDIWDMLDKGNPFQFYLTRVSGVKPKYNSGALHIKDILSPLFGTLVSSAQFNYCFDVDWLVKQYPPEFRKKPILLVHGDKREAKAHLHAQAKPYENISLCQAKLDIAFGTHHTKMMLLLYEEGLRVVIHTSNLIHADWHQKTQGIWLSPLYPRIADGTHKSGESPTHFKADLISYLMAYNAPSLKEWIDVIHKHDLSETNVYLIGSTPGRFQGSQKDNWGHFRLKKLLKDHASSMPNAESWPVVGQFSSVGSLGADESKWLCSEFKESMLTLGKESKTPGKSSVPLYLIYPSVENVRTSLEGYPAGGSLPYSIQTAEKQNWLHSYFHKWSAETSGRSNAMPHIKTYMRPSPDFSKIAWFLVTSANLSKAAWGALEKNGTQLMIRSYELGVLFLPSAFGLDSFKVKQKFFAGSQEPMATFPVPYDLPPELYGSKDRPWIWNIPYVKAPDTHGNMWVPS
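Here, a 5' biotin and 3' phosphotyrosine-FITC DNA oligonucleotide reports Tdp1 activity: intact substrate bridges AlphaScreen beads, while cleavage leaves a 3' phosphate and drops signal. All incubations at room temperature.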
TDP1 cell CPT: DT40-hTDP1 cell growth loss with CPT; chicken DT40 Tdp1-/-;hTDP1 cells + 20 nM CPT, ATP luminescence, 48 h; Potency, µM (highest dose often 46.2 µM), for inactives: top-dose activity change, negative = growth inhibition, usual class: inhibitors; hit rate 12% among 420,000; AID 686979; further: potency means the concentration at half of the fitted maximal effect; on the % scale 0 is the no-effect control and ±100 the full control effect; nearly all actives have a fitted effect of over 55% in size
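Chicken DT40 Tdp1-/- cells stably complemented with human TDP1 were seeded at 400 cells/well in medium containing 20 nM camptothecin, exposed to pin-transferred compounds, and grown at 37 °C for at least 48 hr. Viability was read as ATP luminescence.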
TGFb SMAD3 inh: blocks TGF-b signaling; HepG2 CAGA-GFP TGF-b/SMAD3 reporter, GFP fluorescence, 18 h; TGF-beta stimulated, 500 pg/mL final; Potency, µM (series often up to 46.1 µM), without a hit: at the highest dose activity, negative = inhibition, most hits filed as inhibitors; hit rate 1.2% among 410,000; further: potency means the concentration at half of the fitted maximal effect; on the % scale 0 is the no-effect control and ±100 the full control effect; nearly all actives have a fitted effect of over 65% in size
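HEPG2 CAGA-GFP, 1000 cells/well; 2 h settle, 37 C; cpd via pin tool; TGF-b 500 pg/mL final; 18 h, 37 C; GFP imaging ex488/em500-530; %Activity normalised to -TGF-b and +DMSO controls; CRC fit, curve class.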
TDP1 cell noCPT: qHTS for Inhibitors of human tyrosyl-DNA phosphodiesterase 1 (TDP1): qHTS in cells in absence of CPT; AID 686978, 2013; DT40 Tdp1-/- hTDP1 cells, no CPT, ATP luminescence, 48 h; hit rate 15% among 420,000; Potency, µM (titrated, usually from 46.2 µM), without a hit: at the highest dose activity change, negative = growth inhibition, usual class: inhibitors; further: potency means the concentration at half of the fitted maximal effect; on the % scale 0 is the no-effect control and ±100 the full control effect; nearly all actives have a fitted effect of over 55% in size
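Stably hTDP1-transfected Tdp1-null chicken DT40 cells were treated with library compounds minus camptothecin and grown for at least 48 hr at 37 °C, after which cellular ATP was quantified by luminescence.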
An asterisk follows results filed as active; u = inconclusive; x = no result shown; [ ] = remark or other dose. Unless noted, the call rests on the fitted dose curve; in most records, active means well fitted curve in the direction sought with a large enough effect; inconclusive means small, poorly fitted or top-dose-only effect, or another doubt; inactive means no such curve, though single readings can be large; an effect the other way counts as inactive or inconclusive.

SMILES | IL-1B inflam inh | HepG2 viability | TDP1 inh | TDP1 cell CPT | TGFb SMAD3 inh | TDP1 cell noCPT
Cc1nc2cc(NC(=O)Nc3ccc(Br)cc3)ccc2o1 | 0 | 1% | -1% | u | -15% | 23µM*
COc1ccc(OC)c(NC(=O)Nc2nc(C(N)c3ccccc3Cl)cs2)c1 (stereo not given) | -51* | -42% | x | u | -21% | u
C=C1CC2(CC(c3ccccc3)OC(c3ccccc3)C2)OC1=O (stereo not given) | -115* | 11µM* | x | 1.8µM* | u | 2.6µM*
CC(=O)c1ccc(NC(=O)c2sc3nc(N4CCOCC4)c4c(c3c2N)CCCC4)cc1 | -8 | 5% | 5% | u | -7% | 21µM*
O=C1CN(C(=O)COC(=O)c2cc(Cl)ccc2[N+](=O)[O-])c2ccccc2N1 | 14 | -4% | x | -7% | 1% | u
Cc1cc(C)cc(NC(=O)c2cc(C)n(Cc3cccs3)c2C)c1 | -9 | -17% | -4% | 29µM* | -10% | 18µM*
Cc1cc(=O)oc2cc(NC(=O)C3CCCC3)ccc12 | -30 | 3% | 0% | -12% | 5% | -12%
Cc1cccc(Nc2nc(-c3ccccc3)nc3ccccc23)c1 | x | -52% | -1%[12.3 µM] | u | u | -81%
COc1ccc(/C=C2\SC(=O)N(CC(=O)Nc3cccc(C)c3)C2=O)cc1O | u | -19% | 0% | 14% | -4% | u
CCOc1ccccc1NC(=S)N1CCN(c2ccccc2F)CC1 | -8 | -5% | x | u | 0% | 21µM*
CC(=O)c1ccc(NC(=O)Nc2nnc(N3CCCC(C)C3)s2)cc1 (stereo not given) | x | -5% | -3% | 6.5µM* | 2% | 18µM*
CCN(CC)CCNC(=O)c1cc2c(-c3cccc(OC)c3)nn(C)c2s1 | -79* | -15% | 0% | u | 8% | u
Cc1cc(C)n2nc(-c3ccc(F)cc3)nc2n1 | 25 | -11% | 5% | -17% | 13% | -11%
COCOCCn1cc(CN2CCS(=O)(=O)N(Cc3ccc(-c4ccc(C)cc4)cc3)C(CC(C)C)C2=O)nn1 (stereo not given) | -21 | -29% | x | -64% | 0% | u
COc1cccc(C2c3c(-c4ccccc4)n[nH]c3C(=O)N2c2ccc(C(=O)O)cc2)c1 (stereo not given) | 13 | -3% | 4% | -5% | u | 8%
Cc1c(C(=O)Nc2ccc3c4c(cccc24)CC3)cccc1[N+](=O)[O-] | 47 | -4% | 5% | u | -2% | 16µM*
O=C(COC(=O)c1ccccc1OCc1cccc(Br)c1)Nc1ccc(Br)cc1 | x | 2% | x | u | -1% | u
O=C(NO)c1ccc(C(=O)N(C2CCCCC2)C2CCCCC2)cc1 | 53 | -37% | 4% | 16µM* | -32% | 21µM*
CN(C)c1ccc(-c2nc3cnccn3c2Nc2ccc3c(c2)OCCO3)cc1 | 3 | 11% | 13% | -30% | -10% | -6%
COCC(=O)N(C)c1nnc(-c2ccc([N+](=O)[O-])cc2)s1 | -58* | 2% | 1% | -29% | 19% | 2%
COc1ccc(C2c3[nH]c4ccccc4c3CCN2CCCn2cccn2)c(C)c1C (stereo not given) | -21 | -1% | 6% | 12µM* | -7% | 13µM*
COc1ccc(C(c2nnnn2-c2c(C)cccc2C)N2CCN(C/C=C/c3ccccc3)CC2)cc1 (stereo not given) | 19 | -14% | x | u | -24% | u
CCC(C)(C)n1nnnc1C(c1ccc(C)cc1)N1CCC(C)CC1 (stereo not given) | -5 | -23% | 1% | 13µM* | 6% | u
COc1ccccc1N1CCN(S(=O)(=O)CCNC(=O)Cc2ccc(Cl)cc2)CC1 | x | -7% | 4% | u | u | 23µM*
CCOc1ccc(Nc2cc(C)nc3nncn23)cc1 | x | -16% | 2% | -6% | -28% | -4%
SMILES | IL-1B inflam inh | HepG2 viability | TDP1 inh | TDP1 cell CPT | TGFb SMAD3 inh | TDP1 cell noCPT
CCOC(=O)c1noc2nc(C)n(CC(=O)Nc3ccc(OC)c(Cl)c3)c(=O)c12 | x | 4% | 2% | x | 17% | x
Cc1oc2cc3oc(=O)c(CCC(=O)NCCN4CCOCC4)c(C)c3cc2c1C | u | -25% | x | 21µM* | -20% | u
COc1cc(NC(=O)C2CCC(CNc3c(N4CCCCC4)c(=O)c3=O)CC2)cc(OC)c1 (stereo not given) | -7 | -18% | 3% | -8% | 5% | u
CCOc1ccc(CC(=O)NCc2ccc3c(c2)CCN3C(=O)c2ccc(F)cc2)cc1OCC | x | 0% | 0% | u | 22% | u
COc1ccccc1N1CCN(C(=O)CCn2nc(C)c(S(=O)(=O)N3CCCC3)c2C)CC1 | x | -1% | -1% | u | u | u
COc1ccccc1C(=O)Nc1ccc(OCC(=O)N2CC(C)OC(C)C2)cc1 (stereo not given) | 0 | 2% | 1% | 2% | -2% | -4%
CCCCCc1ccc(OCCC[n+]2ccccc2)c(CCCCC)c1 | -94* | -114% | x | 0.65µM* | u | 1µM*
CCOC(=O)c1ccc(N2CCN(c3cccc(OC)c3)CC2)c(NC(=O)Nc2ccc(OCC)cc2)c1 | x | -36% | 8% | u | -11% | -23%
CC(C)(C)C1CCc2onc(C(=O)Nc3cccc(O)c3)c2C1 (stereo not given) | x | x | 2% | x | x | x
CN1C(=O)C[C@H](C(=O)O)[C@@H]1c1cccnc1 | x | x | 13% | x | x | x
CC(C)(C)C(=O)Nc1cc(-c2cccc(Br)c2)nn1-c1ccccc1 | x | -18% | 0% | u | -23% | 21µM*
COc1ccc(-c2cc(C(=O)Nc3nc4ccccc4s3)c3ccccc3n2)cc1OC | -15 | -2% | 6% | 15µM* | -19% | u
Cc1ccc(-c2nc(SCC(=O)NCc3ccco3)c3c(=O)n(C)c(=O)n(C)c3n2)cc1 | x | 1% | -3% | -7% | -5% | -7%
COc1cc(CN(C)CC(=O)c2[nH]c(C)c(C(C)=O)c2C)ccc1OC(F)F | -28 | 2% | 6% | 8.2µM* | -11% | 3.7µM*
O=C(CN1CCN(CC(=O)Nc2ccccc2Cl)CC1)Nc1ccc2c(c1)OCCO2 | -8 | -39% | 6% | u | -4% | 23µM*
Cc1ccccc1-n1c2nc(=O)n(C)c(=O)c-2cc2ccccc21 | x | 7% | 0% | -12% | -10% | -21%
CN(C)S(=O)(=O)c1cc(NC(=O)c2cc(=O)[nH]c3ccccc23)ccc1Cl | x | x | 0% | x | x | x

Assay outcomes (PubChem BioAssay)
